Data reported in PubChem BioAssay (NCATS).
Results filed as inconclusive are left out. Entries that show only a call come without a potency. Calls of active or inactive are those of the source. Calls come from the whole dose curve; as a rule, active = well fitted inhibition curve with a large enough effect; inconclusive = small, poorly fitted or top-dose-only effect; inactive = flat fitted curve, though single readings scatter.

target: Calcium and integrin-binding protein 1 (Homo sapiens) (UniProt Q99828); assay: Primary qHTS for Identification of Calcium Integrin Binding Protein 1 (CIB1) Competitor (AID 1508620); settings: CIB1-GST / FITC-alphaIIb peptide fluorescence polarization; series mostly up to 114 µM;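 note: GST tagged CIB1 binding a fluorescein labelled alphaIIb integrin peptide tracer; top concentration of the series differs between compounds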
Sequence (Q99828 whole entry, looked up): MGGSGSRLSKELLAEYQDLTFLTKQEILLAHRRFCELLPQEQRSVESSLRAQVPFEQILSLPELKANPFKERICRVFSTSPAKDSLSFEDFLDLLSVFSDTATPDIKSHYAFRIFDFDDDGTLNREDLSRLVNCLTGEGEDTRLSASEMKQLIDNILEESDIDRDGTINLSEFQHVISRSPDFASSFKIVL
In short: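 CIB1-GST (1 uM final) and compound incubated 15 min at room temperature before adding FITC-alphaIIb peptide tracer (100 nM final). Competition for binding read by fluorescence polarization (ex 480, em 540) after another 15 min at room temperature.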

SMILES | Potency
COc1ccnc(NC(=S)N2CCN(c3ncc(C(F)(F)F)cc3Cl)CC2)c1 | inactive
O=C(NCCc1nc2ccccc2n1CCOc1ccccc1F)C1CCCCC1 | inactive
NNC(=O)C(C(=O)OCc1ccccc1)c1ccccc1 (centres undefined) | inactive
Cc1nnc(-c2cnn(C)c2N)n1CCCc1ccccc1 | inactive
O=[N+]([O-])c1cccc(S(=O)(=O)N2CCN(S(=O)(=O)c3ccc4c(c3)OCCO4)CC2)c1 | inactive
N#Cc1c(-c2ccc3ccccc3c2)no[n+]1[O-] | inactive
Fc1cc(Nc2nc(-c3ccncc3)nc3ccccc23)ccc1OCC(F)(F)F | inactive
O=C(O)c1ccc2c(c1)C(=O)N([C@H](Cc1c[nH]c3ccccc13)C(=O)O)C2=O | inactive
Cc1cc(C)n2ncc(C(=O)Nc3ccc(C(C)(C)C)cc3)c2n1 | inactive
Cc1ccc(-c2ccc(C(C)Nc3nc(-c4ccccc4C(C)C)ncc3C)cc2)cn1 (centres undefined) | inactive
CC(=O)NC(c1ccco1)c1cc(Br)c2cccnc2c1O (centres undefined) | inactive
O=C(O)c1ccc(S(=O)(=O)N[C@H](Cc2c[nH]c3ccccc23)C(=O)O)cc1 | inactive
COc1ccccc1C1=Nn2c(nnc2-c2ccccc2C)SC1 | inactive
CN(C)C(=O)C1CCN(c2nc(-c3ccc(Br)cc3)cs2)CC1 | inactive
CNc1oc(-c2cccc3c2OC(F)(F)O3)nc1C#N | inactive
O=C1CCCC2=C1C(c1[nH]ncc1Cl)NC(=NCc1ccccc1)N2 (centres undefined) | inactive
Cc1sc(NC(=O)Cc2ccc3c(c2)OCO3)nc1-c1ccc2c(c1)CCN2C | inactive
Cc1cnc(-c2ccccc2CO)nc1NCc1ccc(-c2cccnc2)cc1 | inactive
C=CCNc1oc(-c2cccnc2)nc1C#N | inactive
O=C1CCc2cc(S(=O)(=O)Nc3cccc(F)c3)ccc2N1 | inactive

SMILES | Potency
Cc1nc(CNc2ncnc3ccc(-c4oc(-c5ccccc5)nc4C)cc23)cs1 | inactive
NC(=O)c1c(NC(=O)c2ccncn2)sc2c1CCCC2 | inactive
Cc1cc2c(s1)c1cnn(Cc3cc(F)cc(F)c3)c(=O)c1n2C | inactive
O=C1CCCC2=C1C(c1[nH]ncc1Cl)NC(=NCc1ccoc1)N2 (centres undefined) | inactive
Cc1ccc(NS(=O)(=O)c2cc3c(cc2Cl)NC(=O)CO3)cc1Cl | inactive
CC1=C(C(=O)Nc2ccccc2Cl)C(c2ccccc2Br)N=C(Nc2nc3ccccc3o2)N1 (centres undefined) | inactive
COc1ccccc1NS(=O)(=O)c1ccc2c(c1)CCC(=O)N2 | inactive
Cc1ccc(NS(=O)(=O)c2cc3c(cc2Cl)CCC(=O)N3)cc1C | inactive
CC(=O)N1CCN(C(=S)Nc2cc(C)ccn2)CC1 | inactive
O=C(Nc1ccc2ccccc2c1)Nc1nnc(-c2ccc(Cl)cc2Cl)s1 | inactive
NCCC(=O)Nc1cccc(-c2nn3c(=O)cc(N4CCNCC4)nc3s2)c1 | inactive
Cc1ccc(NS(=O)(=O)c2ccc3c(c2)CCC(=O)N3)cc1 | inactive
COc1cc(O)c([C@H](CC(=O)N2CC(C)CC(C)C2)c2ccc3c(c2)OCO3)c(OC)c1 (some centres undefined) | inactive
O=C1CCCC2=C1C(c1[nH]ncc1Cl)N=C(Nc1nc3c(Br)cccc3o1)N2 (centres undefined) | inactive
CC(=O)Nc1ccc(OCc2cccc(-c3nc4ccccc4c(=O)n3Cc3ccco3)c2)cc1 | inactive
N#Cc1c(-c2ccc(OCCOCCOCCNC(=O)CCCC[C@@H]3SC[C@@H]4NC(=O)N[C@@H]43)cc2)no[n+]1[O-] | inactive
NC(=O)C1CCN(c2nc(-c3cccc4sc5ccccc5c34)cs2)CC1 | inactive
N#Cc1c(-c2cccc(Br)c2)no[n+]1[O-] | inactive
O=S(=O)(Nc1ccc2ccccc2c1)c1ccc(NCc2cccc(Cl)c2O)cc1 | inactive
